In PubChem BioAssay AID1159580 (chemical genetic matrix, 2015):
Several values for one entry are separate records, joined by “and”; a condition that tells them apart may be missing. Equal values may be shown once. Screen size: about 5,500 compounds; about 2,000 (36%) were called active. About 18% were inconclusive and are not listed. Rule as the data show it: active = normalized growth mostly below about 0.91 (no sharp cut-off); inconclusive = no clear call, values can overlap the other calls; inactive = mostly above about 0.92. The list shows a part of the results.

Assay: chemical genetic growth profiling, strain panel (AID 1159580);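 also: tested at 20 µM; growth read once vehicle control cultures reached saturation at 30 °C; 1 = growth at the plate median or of vehicle wells; lower values mean less growth of the strain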
Conditions: S. cerevisiae deletion strains, growth OD

Measured: normalized growth

COc1ccc(-c2cc(=O)c3c(O)cc(O)cc3o2)cc1
0.957 (inactive) and 0.879 (active): locus YJL095W, strain BCK1, stronger effect = lower value
active: locus YHR079C, strain IRE1, stronger effect = lower value 0.847 | locus YJR066W, strain TOR1, stronger effect = lower value 0.792
1.01 (inactive) and 0.823 (active): locus YHR030C, strain SLT2, stronger effect = lower value
inactive: locus YAL013W, strain DEP1, stronger effect = lower value 1.01 | locus YAL021C, strain ccr4, stronger effect = lower value 0.967 | locus YAL026C, strain drs2, stronger effect = lower value 0.975 | locus YAL030W, strain snc1, stronger effect = lower value 1 | locus YBL061C, strain skt5, stronger effect = lower value 1 | locus YBR009C, strain hhf1, stronger effect = lower value 0.939 | locus YBR021W, strain FUR4, stronger effect = lower value 1.02 | locus YBR023C, strain chs3, stronger effect = lower value 0.961 | locus YBR171W, strain sec66, stronger effect = lower value 0.999 | locus YBR229C, strain ROT2, stronger effect = lower value 1 | locus YBR231C, strain swc5, stronger effect = lower value 0.981 | locus YBR279W, strain paf1, stronger effect = lower value 0.977 | locus YCL011C, strain gbp2, stronger effect = lower value 0.958 | locus YCL016C, strain dcc1, stronger effect = lower value 0.955 | locus YCL029C, strain bik1, stronger effect = lower value 0.976 | locus YCL069W, strain vba3, stronger effect = lower value 0.967 | locus YCR088W, strain abp1, stronger effect = lower value 0.987 | locus YDL005C, strain med2, stronger effect = lower value 1.02 | locus YDL035C, strain GPR1, stronger effect = lower value 1.03 | locus YDL040C, strain nat1, stronger effect = lower value 0.996 | locus YDL074C, strain BRE1, stronger effect = lower value 0.95 | locus YDL101C, strain DUN1, stronger effect = lower value 0.978 | locus YDL185W, strain tfp1, stronger effect = lower value 0.963 | locus YDL192W, strain arf1, stronger effect = lower value 0.989 | locus YDR001C, strain nth1, stronger effect = lower value 0.988 | locus YDR069C, strain doa4, stronger effect = lower value 1.02 | locus YDR101C, strain arx1, stronger effect = lower value 0.985 | locus YDR137W, strain rgp1, stronger effect = lower value 0.87 | locus YDR159W, strain sac3, stronger effect = lower value 0.996 | locus YDR162C, strain NBP2, stronger effect = lower value 0.999 | locus YDR195W, strain ref2 1.1 | locus YDR297W, strain sur2, stronger effect = lower value 0.994 | locus YDR318W, strain mcm21, stronger effect = lower value 0.982 | locus YDR334W, strain swr1, stronger effect = lower value 0.992 | locus YDR335W, strain msn5, stronger effect = lower value 0.978 | locus YDR388W, stronger effect = lower value 0.979 | locus YDR392W, strain spt3, stronger effect = lower value 0.804 | locus YDR502C, strain sam2, stronger effect = lower value 0.984 | locus YEL003W, strain gim4, stronger effect = lower value 0.963 | locus YEL037C, strain rad23, stronger effect = lower value 0.994 | locus YEL061C, strain CIN8 (second series), stronger effect = lower value 0.988 | locus YEL061C, strain CIN8, stronger effect = lower value 0.987 | locus YER015W, strain faa2, stronger effect = lower value 0.964 | locus YER016W, strain bim1, stronger effect = lower value 1.01 | locus YER110C, stronger effect = lower value 0.972 | locus YER111C, strain swi4, stronger effect = lower value 1.01 | locus YER155C, strain BEM2 (second series), stronger effect = lower value 0.966 | locus YER155C, strain BEM2, stronger effect = lower value 0.991 | locus YER167W, strain BCK2, stronger effect = lower value 1 | locus YFR010W, strain ubp6, stronger effect = lower value 1.01 | locus YGL078C, strain dbp3, stronger effect = lower value 0.978 | locus YGL086W, strain mad1, stronger effect = lower value 0.989 | locus YGL167C, strain pmr1, stronger effect = lower value 1.01 | locus YGL173C, strain kem1, stronger effect = lower value 1.01 | locus YGL227W, strain vid30, stronger effect = lower value 0.99 | locus YGL240W, strain doc1, stronger effect = lower value 0.975 | locus YGL248W, strain PDE1, stronger effect = lower value 0.984 | locus YGL253W, strain hxk2, stronger effect = lower value 0.964 | locus YGR135W, strain pre9, stronger effect = lower value 0.984 | locus YGR252W, strain gcn5, stronger effect = lower value 1.04 | locus YHR013C, strain ard1, stronger effect = lower value 1.06 | locus YHR027C, strain rpn1, stronger effect = lower value 1.01 | locus YHR079C, strain IRE1 (second series), stronger effect = lower value 0.971 | locus YHR094C, strain hxt1, stronger effect = lower value 0.992 | locus YHR129C, strain ARP1, stronger effect = lower value 0.998 | locus YHR142W, strain chs7, stronger effect = lower value 0.914 | locus YHR200W, strain rpn10, stronger effect = lower value 0.979 | locus YIL066C, strain RNR3, stronger effect = lower value 1.01 | locus YIL073C, strain SPO22, stronger effect = lower value 0.942 | locus YIL125W, strain kgd1, stronger effect = lower value 0.996 | locus YIR030C, strain dcg1, stronger effect = lower value 0.981 | locus YJL092W, strain hpr5, stronger effect = lower value 0.983 | locus YJL095W, strain BCK1 (second series), stronger effect = lower value 0.998 | locus YJL115W, strain asf1, stronger effect = lower value 1 | locus YJL129C, strain trk1, stronger effect = lower value 0.946 | locus YJL134W, strain LCB3, stronger effect = lower value 1 | locus YJL154C, strain vps35, stronger effect = lower value 0.999 | locus YJL164C, strain tpk1, stronger effect = lower value 0.931 | locus YJL166W, strain qcr8, stronger effect = lower value 0.965 | locus YJL168C, strain set2, stronger effect = lower value 0.999 | locus YJL187C, strain SWE1 (second series), stronger effect = lower value 0.979 | locus YJL187C, strain SWE1, stronger effect = lower value 1.01 | locus YJR043C, strain POL32, stronger effect = lower value 1.04
